Results filed as inconclusive are left out. The source made the active and inactive calls. Unless noted, calls follow the shape of the dose curve; as a rule, active = well fitted curve in the direction sought with a large enough effect in the repeat runs; inconclusive = weak or mixed curves; inactive = no such curve, though single readings can be large; an effect the other way counts as inactive or inconclusive.
How the values were obtained:
[1] = A CellTox Green Cytotoxicity Assay to monitor cytotoxicity in HEK293 cells - 32 hour (AID 1224881); also: nearly all actives have a fitted effect of over 40% in size
In short: (§1)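 Real-time, in one plate: 600 HEK293 cells/well with dead-cell DNA dye, pinned compound after 5 h, 37 C incubation over 40 h; viable cells give no appreciable fluorescence.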

[2] = A CellTox Green Cytotoxicity Assay to monitor cytotoxicity in HepG2 cells - 0 hour (AID 1224882); also: nearly all actives have a fitted effect of over 35% in size
In short: (§2)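 Cytotoxicity was tracked as dead-cell DNA fluorescence in HepG2 cells treated with test compounds at 37 C; each time-point value comes from one kinetic series spanning 0, 8, 16, 24, 32 and 40 h.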

[3] = A CellTox Green Cytotoxicity Assay to monitor cytotoxicity in HepG2 cells - 32 hour (AID 1224883); also: nearly all actives have a fitted effect of over 50% in size
In short: as §2

[4] = A CellTox Green Cytotoxicity Assay to monitor cytotoxicity in HEK293 cells - 8 hour (AID 1224884); also: nearly all actives have a fitted effect of over 35% in size
In short: as §1

[5] = qHTS RealTime-Glo MT Cell Viability Assay in HepG2 cells - 16 hour (AID 1224885); also: nearly all actives have a fitted effect of over 50% in size
In short: (§3)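 Viability was tracked continuously by NanoLuc luminescence from prosubstrate reduced by living HepG2 cells, at successive time points over 40 h of compound exposure. Cells with reagent were preincubated 5 h at 37 °C before compound addition.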

[6] = qHTS RealTime-Glo MT Cell Viability Assay in HEK293 cells - 24 hour (AID 1224886); also: top concentration of the series differs between compounds; nearly all actives have a fitted effect of over 50% in size
In short: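 Viability tracked continuously by luminescence as live cells reduce a prosubstrate for NanoLuc; HEK293 cells preincubated 5 h, compound-treated at 37 C, and read at 0, 8, 16, 24, 32 and 40 h.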

[7] = qHTS RealTime-Glo MT Cell Viability Assay in HEK293 cells - 8 hour (AID 1224887); also: top concentration of the series differs between compounds; nearly all actives have a fitted effect of over 50% in size
In short: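 Kinetic, non-lysing viability readout. Seed HEK293 (600/well) with reagent, incubate 5 h at 37 C/5% CO2, pin 23 nL compound in DMSO, incubate at 37 C, read luminescence at 0, 8, 16, 24, 32, 40 h.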

[8] = qHTS RealTime-Glo MT Cell Viability Assay in HepG2 cells - 0 hour (AID 1224889); also: nearly all actives have a fitted effect of over 50% in size
In short: as §3

[9] = A CellTox Green Cytotoxicity Assay to monitor cytotoxicity in HepG2 cells - 8 hour (AID 1224890); also: nearly all actives have a fitted effect of over 45% in size
In short: as §2

[10] = qHTS assay to identify small molecule antagonists of the estrogen receptor alpha (ER-alpha) signaling pathway using the BG1 cell line in the presence of 0.1 nM 17-beta-estradiol - cell viability counter screen (AID 1259241); also: nearly all actives have a fitted effect of over 40% in size
In short: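 Following 5 days in phenol red-free medium with charcoal-stripped serum, VM7Luc4E2 cells received test compounds alongside 0.1 nM 17beta-estradiol (final) at 37C for 22 hr. Live cells were then quantified via protease-substrate fluorescence.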

[11] = qHTS assay to identify small molecule antagonists of the androgen receptor (AR) signaling pathway using the MDA cell line in the presence of 0.5 nM R1881 - cell viability counter screen (AID 1259242); also: nearly all actives have a fitted effect of over 45% in size
In short: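 Cells seeded at 3,000/well and allowed 5 hr at 37C, 0% CO2 before compound transfer and R1881 (0.5 nM final) addition; 16 hr later, live-cell protease fluorescence indicated cytotoxicity.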

[12] = qHTS assay to identify small molecule HDAC inhibitors (AID 1259364);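 also: wild-type HCT-116 cells with endogenous class I/II HDAC activity; top concentration of the series differs between compounds; nearly all actives have a fitted effect of over 45% in size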
In short: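 HCT-116 wt cells, 1,500/well, overnight attach. Compounds (DMSO) 2 h, 37 °C. HDAC-Glo I/II, 30 min RT. Luminescence.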

[13] = qHTS assay to identify small molecule HDAC inhibitors - cell viability counter screen (AID 1259365)
In short: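 HCT-116 wild-type, overnight attachment; 2hr drug exposure, 37C; CellTiter-Glo luminescent ATP readout after 30min RT.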

[14] = qHTS assay to identify small molecule agonists of the sonic hedgehog signaling (Shh) pathway - cell viability counter screen (AID 1259366); also: nearly all actives have a fitted effect of over 50% in size
In short: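 Compounds in DMSO were pin-transferred onto 3T3 Gli1-Luc cells that had settled 4hr; plates then stood 24hr at 37C and 5% CO2. One hour before the end, CellTiter-Fluor was added and fluorescence recorded.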

[15] = qHTS assay to identify small molecule antagonists of the sonic hedgehog signaling (Shh) pathway - cell viability counter screen (AID 1259367); also: nearly all actives have a fitted effect of over 55% in size
In short: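 Tox21 library chemicals were tested on a Gli1-Luc NIH/3T3 clone (2,000 cells/well) stimulated by conditioned medium; viability was quantified as fluorescence from CellTiter-Fluor reagent added at 23 hr.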

[16] = qHTS assay to identify small molecule agonists of the sonic hedgehog signaling (Shh) pathway (AID 1259368; calls by dose curve;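 also: NIH/3T3-derived 3T3Gli1-Luc cells carrying a stable Gli1-driven firefly luciferase reporter; series mostly up to about 92 µM; nearly all actives have a fitted effect of over 15% in size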)
In short: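 Following a 24 hr incubation with DMSO-dissolved compounds at 37 C, 5% CO2, Gli1-Luc NIH/3T3-derived cells received luciferase reagent for 30 min at room temperature prior to luminescence measurement.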

[17] = molecular target: Estrogen receptor (Homo sapiens) (UniProt P03372); assay: qHTS assay to identify small molecule antagonists of the estrogen receptor alpha (ER-alpha) signaling pathway using the BG1 cell line in the presence of 0.1 nM 17-beta-estradiol (AID 1259244); also: nearly all actives have a fitted effect of over 50% in size
In short: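 Luciferase signal from VM7Luc4E2 ERE-reporter cells, co-dosed with test compound and 0.1 nM final 17beta-estradiol for 22 h, read with ONE-Glo.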

[18] = A CellTox Green Cytotoxicity Assay to monitor cytotoxicity in HEK293 cells - 16 hour (AID 1224888); also: nearly all actives have a fitted effect of over 35% in size
In short: as §1

[19] = molecular target: Androgen receptor (Homo sapiens) (UniProt P10275); assay: qHTS assay to identify small molecule antagonists of the androgen receptor (AR) signaling pathway using the MDA cell line in the presence of 0.5 nM R1881 (AID 1259243); also: nearly all actives have a fitted effect of over 50% in size
In short: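 Luminescence from an AR/GR-responsive MMTV-luciferase construct in MDA-kb2 breast carcinoma cells, read 30 min after ONE-Glo, following 16 hr co-treatment with compounds and 0.5 nM R1881.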

[20] = qHTS assay to identify small molecule phospholipidosis (PLD) inducers (AID 1259344; active = well fitted curve in the direction sought with a large enough effect; an effect the other way counts as inactive or inconclusive)
In short: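 Image-based: LipidTOX Red pit count/intensity per well and per cell; HepG2, 24 h compound at 37 C, PFA fixation, Hoechst counterstain.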

Measured: Potency

Chain of Estrogen receptor (Homo sapiens) (P03372 whole entry, looked up): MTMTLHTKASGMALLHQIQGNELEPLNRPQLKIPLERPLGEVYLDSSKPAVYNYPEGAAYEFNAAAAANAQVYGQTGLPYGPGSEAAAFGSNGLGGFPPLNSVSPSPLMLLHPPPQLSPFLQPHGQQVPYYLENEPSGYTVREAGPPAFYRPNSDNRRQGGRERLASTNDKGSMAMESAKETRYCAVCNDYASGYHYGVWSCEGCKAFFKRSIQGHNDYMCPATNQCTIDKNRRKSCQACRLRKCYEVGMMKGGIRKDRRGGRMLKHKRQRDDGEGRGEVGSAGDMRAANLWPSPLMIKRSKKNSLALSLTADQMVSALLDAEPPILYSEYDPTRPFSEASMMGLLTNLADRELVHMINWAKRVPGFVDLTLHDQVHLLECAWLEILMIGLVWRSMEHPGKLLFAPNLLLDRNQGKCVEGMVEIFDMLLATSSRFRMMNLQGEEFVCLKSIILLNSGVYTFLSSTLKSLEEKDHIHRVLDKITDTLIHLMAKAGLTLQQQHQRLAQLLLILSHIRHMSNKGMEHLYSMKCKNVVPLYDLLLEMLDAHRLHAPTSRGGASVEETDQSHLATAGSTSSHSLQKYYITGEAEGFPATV
Chain of Androgen receptor (Homo sapiens) (P10275 whole entry, looked up): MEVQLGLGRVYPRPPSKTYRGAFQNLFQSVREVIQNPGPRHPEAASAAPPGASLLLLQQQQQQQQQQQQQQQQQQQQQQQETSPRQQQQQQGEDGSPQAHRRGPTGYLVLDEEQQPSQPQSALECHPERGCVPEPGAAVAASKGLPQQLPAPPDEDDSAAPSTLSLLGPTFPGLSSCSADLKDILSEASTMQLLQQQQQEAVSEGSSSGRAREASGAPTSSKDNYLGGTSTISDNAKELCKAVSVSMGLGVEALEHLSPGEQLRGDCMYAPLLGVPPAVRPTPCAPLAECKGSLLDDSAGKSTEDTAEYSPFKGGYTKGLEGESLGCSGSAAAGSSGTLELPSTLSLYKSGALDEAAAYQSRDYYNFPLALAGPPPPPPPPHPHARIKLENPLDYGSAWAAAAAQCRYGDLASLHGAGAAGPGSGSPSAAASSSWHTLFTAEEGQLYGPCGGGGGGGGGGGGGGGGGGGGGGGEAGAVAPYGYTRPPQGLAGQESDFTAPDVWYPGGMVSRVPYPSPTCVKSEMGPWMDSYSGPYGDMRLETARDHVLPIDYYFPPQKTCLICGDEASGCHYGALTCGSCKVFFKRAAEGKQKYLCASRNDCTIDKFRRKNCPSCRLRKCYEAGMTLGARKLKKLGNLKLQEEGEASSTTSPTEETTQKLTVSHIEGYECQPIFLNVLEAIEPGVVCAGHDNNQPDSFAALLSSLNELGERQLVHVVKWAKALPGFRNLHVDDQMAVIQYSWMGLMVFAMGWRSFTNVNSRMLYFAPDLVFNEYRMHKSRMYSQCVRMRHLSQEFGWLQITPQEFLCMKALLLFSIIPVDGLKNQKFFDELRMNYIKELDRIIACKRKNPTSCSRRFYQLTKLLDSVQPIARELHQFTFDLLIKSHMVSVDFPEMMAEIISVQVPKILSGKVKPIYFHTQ

COC(=O)c1ccccc1S(=O)(=O)NC(=O)Nc1nc(C)nc(OC)n1
inactive: [1] | [2] | [3] | [4] | [5] | [6] | [7] | [8] | [9] | [10] | [11] | [12] | [13] | [14] | [15] | [16]

CCCCCCC[CH2][Sn]([Cl])([Cl])[CH2]CCCCCCC
inactive: [1] | [2] | [3] | [4] | [5] | [6] | [7] | [8] | [9] | [10] | [11] | [17] | [13] | [14] | [15]

CC(C)NCC(O)c1ccccc1Cl (configuration not stated)
inactive: [1] | [2] | [3] | [4] | [5] | [7] | [18] | [8] | [9] | [10] | [11] | [19] | [17] | [20] | [13] | [14] | [15] | [16]

C[C@@H]1CC2=CC(=O)CC[C@@H]2[C@H]2CC[C@@]3(C)[C@@H](CC[C@]3(C)O)[C@@H]21
inactive: [1] | [2] | [3] | [4] | [5] | [7] | [18] | [8] | [9] | [10] | [11] | [19] | [12] | [13] | [14] | [15] | [16]

O=S(=O)(O)F
inactive: [1] | [2] | [3] | [4] | [5] | [7] | [18] | [8] | [9] | [10] | [11] | [17] | [12] | [13] | [14] | [15] | [16]

O=C(O)CCCCCCNC1c2ccccc2CCc2ccccc21
inactive: [1] | [2] | [3] | [4] | [5] | [7] | [18] | [8] | [9] | [10] | [11] | [17] | [20] | [12] | [13] | [15] | [16]

Oc1cccc(Cl)c1Cl
inactive: [1] | [2] | [3] | [4] | [5] | [7] | [18] | [8] | [9] | [10] | [11] | [17] | [12] | [13] | [14] | [15] | [16]

From PubChem BioAssay (Tox21)
